From PubChem BioAssay (NCATS) come the findings set out here.

Inconclusive results are not listed. Calls of active or inactive are those of the source. Unless noted, the call rests on the fitted dose curve; in most records, active means well fitted curve in either direction with a large enough effect (not every such curve was filed as active); inconclusive means small, poorly fitted or top-dose-only effect, or another doubt; inactive means flat fitted curve, though single readings scatter.

The target in assay [1] is Lysosomal acid glucosylceramidase (Homo sapiens) (UniProt P04062). Kind of assay: Glucocerebrosidase-p2 (AID 348; in the data active means potency below about 10 µM; further: potency means the concentration at half of the fitted maximal effect). The following applies: purified GBA, blue fluorogenic substrate, 40 min. The procedure, abridged: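 Normal human glucocerebrosidase (0.2 nM) with blue fluorogenic substrate (80 uM final) in citrate/phosphate pH 5.9 with 10mM sodium taurocholate, 0.01% tween-20; 40 min RT, NaOH/glycine stop; fluorescence Ex 365/Em 440; AC50 from a titration from 0.6 nM upwards.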

Assay [2] is described as follows: AP1 Signaling Pathway (AID 357). Further: on the % scale 0 is the no-effect control and ±100 the full control effect. An outline of the steps: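 ME-180 cells with beta-lactamase reporter under AP-1 response element, stimulated with EC50 EGF; compounds tested in titration series, 5 h at 37 °C. CCF4 substrate added 2.5 h at room temperature; 460/530 nm emission ratio gave %activity and AC50.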
In assay [3] the target is Cytochrome P450 1A2 (Homo sapiens) (UniProt P05177). Kind of assay: p450-cyp1a2 (AID 410; calls by dose curve; further: potency means the concentration at half of the fitted maximal effect;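 on activity change, negative = inhibition: -100% = full effect of reference inhibitor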). The procedure, abridged:
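Luminescent demethylation readout: Luciferin-ME (100uM, equal to Km) turned over by 20nM CYP1A2 for 60 min at room temperature after NADPH regeneration addition, following 10 min compound preincubation. Normalization used 57 uM furafylline as full inhibition.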

A short description of assay [4]: NFAT Signaling Pathway (AID 444).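 Further: carbachol stimulus at about its EC50 of 1 µM final; on the % scale 0 is the no-effect control and ±100 the full control effect.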 The following applies: Jurkat NFAT-bla M1, carbachol, beta-lactamase ratio, 5 h; at 7.69 µM (top of the series). An outline of the steps:
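Jurkat cells with NFAT-driven β-lactamase reporter and co-expressed M1 receptor, stimulated with carbachol (final 1 uM, ~EC50), compound titration, 5 h at 37 °C. CCF4 loaded 1 h at RT; 460/530 nm ratio gave %activity and AC50.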

Assay [5] can be described thus: Stat Signaling Pathway (AID 446).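 Further: ME-180 cervical cancer cells given 40 pM IL-6 alongside compound; SIE-controlled beta-lactamase reporter measured as 460/530 nm FRET emission ratio; on the % scale 0 is the no-effect control and ±100 the full control effect.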 An outline of the steps: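 FRET read-out (405 nm excitation, 460/530 nm emission) of a beta-lactamase reporter under a STAT-inducible element in ME-180 cervical carcinoma cells. Cells with compound receive 40 pM IL-6 for 5 h. Values are normalised to AC90 stimulation and AC90 JAK-inhibitor controls.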
For assay [6], the target named is Mitogen-activated protein kinase 10 (Mus musculus) (UniProt Q61831). The assay is described as follows: JNK3 AlphaScreen Assay (AID 530).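 Further: kinase came from lysate of stimulated human HepG2 cells; signal reports phosphorylation of biotinylated GST-cJun 1-79 at Ser73 with 10 µM ATP; on the % scale 0 is the no-effect control and ±100 the full control effect.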 The procedure, abridged:
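Activity was read by AlphaScreen after JNK3-containing HepG2 lysate (cytokine pre-activated) phosphorylated biotinylated GST-cJun with 10 uM ATP at room temperature. Phospho-Ser73 cJun antibody with Protein-A acceptor beads provided detection.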

The target of assay [7] is 3',5'-cyclic-AMP phosphodiesterase 4B (Homo sapiens) (UniProt Q07343). The assay is described as follows: qHTS Assay for Inhibitors of PDE-IV (AID 607; active means well fitted activation curve with a large enough effect in the main read-out, with a control signal flat, not every such curve was filed as active; further: % of control where 0% means no effect). The procedure, abridged:
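Cell-based read-out of cAMP via a modified cyclic nucleotide-gated channel and membrane potential dye (535/590 nm) in HEK293 cells expressing PDE4 endogenously. Compounds tested up to 22.9 uM final; 100 uM RO 20-1724 reference.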

Assay [8] is described as follows: qHTS Assay for Lipid Storage Modulators (AID 1519; calls by dose curve). The following applies: Drosophila S3 cells, BODIPY lipid droplet/cell ratio, laser cytometry, cells loaded with oleic acid; for activity change, negative = inhibition: at 57.5 µM (top of the series). An outline of the steps:
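Cells seeded at 5,000 per well were treated with compounds over a concentration series and loaded with oleic acid (400 uM, as added). Lipid droplet fluorescence (488 nm excitation, 500-530 nm channel) was read by laser-scanning cytometry and normalized to 20 uM Triacsin C.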

The target in assay [9] is Ubiquitin carboxyl-terminal hydrolase 1 (Homo sapiens) (UniProt O94782). Kind of assay: Inhibitors of USP1/UAF1: Pilot qHTS (AID 504865; active means well fitted curve in the direction sought with a large enough effect; an effect the other way counts as inactive or inconclusive;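 further: rhodamine fluorescence freed from ubiquitin-rhodamine substrate followed over time; top concentration of the series differs between compounds; on the % scale 0 is the no-effect control and ±100 the full control effect; nearly all actives have a fitted effect of over 35% in size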). An outline of the steps:
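Enzyme-free wells gave the negative control, while test wells held 1nM USP1/UAF1 preincubated with compound for 15 min at room temperature. Ub-Rho at 150nM final started the reaction, and fluorescence at 480/540 nm was recorded kinetically.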

Assay [10] is described as follows: Primary qHTS for small molecule stabilizers of the endoplasmic reticulum resident proteome: Secreted ER Calcium Modulated Protein (SERCaMP) assay (AID 1508630; active means well fitted curve in the direction sought with a large enough effect; an effect the other way counts as inactive or inconclusive; further: on the % scale 0 is the no-effect control and ±100 the full control effect). An outline of the steps:
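The SH-SY5Y reporter protocol was run at 3 concentrations up to 38.3 uM (primary) or 11 concentrations (follow-up): 16 h compound, 100 nM thapsigargin for 4 h, then extracellular luciferase luminescence.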

For assay [11], the target named is Glucocorticoid receptor (Homo sapiens) (UniProt P04150). The assay is described as follows: GR-EFC Redistribution (AID 451; calls by dose curve; further: potency means the concentration at half of the fitted maximal effect). The following applies: CHO-K1 GR-EFC translocation, beta-gal luminescence, 2 h. The procedure, abridged: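 CHO-K1 cells expressing nuclear EA and GR-ED fragments of b-gal; compounds titrated up to 46 uM final, 2 h at 37 C. GR nuclear translocation read as complemented b-gal luminescence after 1 h RT detection.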

The target in assay [12] is Cytochrome P450 3A4 (Homo sapiens) (UniProt P08684). The assay is described as follows: qHTS Assay for Activators of Cytochrome P450 3A4 (AID 885; active means well fitted curve in the direction sought with a large enough effect; an effect the other way counts as inactive or inconclusive; further: nearly all actives have a fitted effect of over 65% in size; further: potency means the concentration at half of the fitted maximal effect). The procedure, abridged:
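Luminescent readout of luciferin formed from 25 uM Luciferin-PPXE (KM level) by 20 nM CYP3A4 in 200 mM KPO4, with 60 min NADPH-driven reaction at room temperature after 10 min compound exposure. Ketoconazole (57 uM) defined 100% inhibition.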

Assay [13] deals with HIV-1 nucleocapsid protein NCp7 (binding to TG oligonucleotide). The assay is described as follows: HIV Nucleocapsid (AID 346; call rule not given here;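 further: potency means the concentration at half of the fitted maximal effect; potency is for inhibitors that block NC binding and lower polarization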). The following applies: HIV-1 NC / fluorescein-TGTGTGTG probe, fluorescence polarization. An outline of the steps:
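Inhibition of nucleocapsid binding to single-stranded 5'-TGTGTGTG probe (10 nM) was measured by fluorescence polarization after 1 hr at room temperature with 100 nM protein under high-salt, zinc-containing, reducing conditions.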

The nature of assay [14]: qHTS Assay for Identification of Small Molecule Agonists for Hypoxia Response Element Signaling Pathway (AID 914; active means well fitted activation curve with a large enough effect in the signal ratio, with a control signal flat, not every such curve was filed as active; the % refers to the signal ratio; further: % of control where 0% means no effect). The following applies: ME-180 (cervical carcinoma) HRE-bla reporter, beta-lactamase ratio, CoCl2, 17 h; activation: stronger effect = higher value. The procedure, abridged:
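Reporter activity (beta-lactamase, CCF4 460nm/530nm ratio) in HRE-bla ME-180 cells is recorded after 17 h compound exposure with EC50 CoCl2 at 37 degrees Celsius. AC50 values come from titration data.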

Assay [15] addresses Cytochrome P450 3A4 (Homo sapiens) (UniProt P08684). Kind of assay: qHTS Assay for Inhibitors and Substrates of Cytochrome P450 3A4 (AID 884; active means well fitted curve in the direction sought with a large enough effect; an effect the other way counts as inactive or inconclusive; further: on the % scale 0 is the no-effect control and ±100 the full control effect; nearly all actives have a fitted effect of over 50% in size). An outline of the steps: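 Luminescent readout of luciferin produced by CYP3A4 (20 nM) dealkylation of Luciferin-PPXE, 25 uM (its KM). NADPH-driven reaction ran 60 min at RT after 10 min compound preincubation; data scaled to 57 uM ketoconazole as 100% inhibition.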

The mark [16] stands for this setting: measured here: cell count channel max response.
[17] abbreviates: measured here: lipid channel max response.

Chain of 3',5'-cyclic-AMP phosphodiesterase 4B (Homo sapiens) (Q07343 whole entry, looked up): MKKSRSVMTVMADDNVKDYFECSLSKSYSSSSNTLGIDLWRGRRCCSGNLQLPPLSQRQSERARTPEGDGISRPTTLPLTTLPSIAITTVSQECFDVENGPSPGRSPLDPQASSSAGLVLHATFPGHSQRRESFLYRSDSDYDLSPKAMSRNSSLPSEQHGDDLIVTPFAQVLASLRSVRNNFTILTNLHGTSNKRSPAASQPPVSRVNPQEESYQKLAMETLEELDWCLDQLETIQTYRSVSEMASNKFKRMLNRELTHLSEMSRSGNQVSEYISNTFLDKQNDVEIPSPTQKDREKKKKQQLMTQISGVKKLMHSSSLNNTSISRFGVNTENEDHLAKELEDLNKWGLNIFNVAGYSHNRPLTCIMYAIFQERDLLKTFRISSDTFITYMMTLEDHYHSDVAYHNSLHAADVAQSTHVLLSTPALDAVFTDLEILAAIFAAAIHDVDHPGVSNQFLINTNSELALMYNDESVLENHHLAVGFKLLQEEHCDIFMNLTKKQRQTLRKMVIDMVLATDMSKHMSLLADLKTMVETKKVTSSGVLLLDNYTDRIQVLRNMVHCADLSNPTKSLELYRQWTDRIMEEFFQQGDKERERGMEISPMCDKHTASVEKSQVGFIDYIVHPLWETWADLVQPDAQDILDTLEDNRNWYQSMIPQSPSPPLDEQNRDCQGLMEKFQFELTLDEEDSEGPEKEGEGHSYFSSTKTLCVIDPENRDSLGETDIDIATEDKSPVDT
Chain of Lysosomal acid glucosylceramidase (Homo sapiens) (P04062 whole entry, looked up): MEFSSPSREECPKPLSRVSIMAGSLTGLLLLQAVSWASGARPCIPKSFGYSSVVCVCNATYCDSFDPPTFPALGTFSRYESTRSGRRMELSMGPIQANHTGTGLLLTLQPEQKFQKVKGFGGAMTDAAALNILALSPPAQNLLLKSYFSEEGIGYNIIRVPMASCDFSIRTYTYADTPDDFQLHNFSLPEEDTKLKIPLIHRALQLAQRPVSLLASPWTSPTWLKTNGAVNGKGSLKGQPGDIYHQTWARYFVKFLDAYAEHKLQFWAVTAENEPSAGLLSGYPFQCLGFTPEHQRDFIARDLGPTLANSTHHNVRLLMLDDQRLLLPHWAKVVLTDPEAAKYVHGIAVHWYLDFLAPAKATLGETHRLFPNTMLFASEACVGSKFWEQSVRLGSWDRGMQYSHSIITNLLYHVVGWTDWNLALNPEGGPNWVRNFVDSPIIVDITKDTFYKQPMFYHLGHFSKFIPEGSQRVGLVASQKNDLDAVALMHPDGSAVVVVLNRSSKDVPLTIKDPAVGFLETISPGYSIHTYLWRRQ
Chain of Glucocorticoid receptor (Homo sapiens) (P04150 whole entry, looked up, the tested form may be a part): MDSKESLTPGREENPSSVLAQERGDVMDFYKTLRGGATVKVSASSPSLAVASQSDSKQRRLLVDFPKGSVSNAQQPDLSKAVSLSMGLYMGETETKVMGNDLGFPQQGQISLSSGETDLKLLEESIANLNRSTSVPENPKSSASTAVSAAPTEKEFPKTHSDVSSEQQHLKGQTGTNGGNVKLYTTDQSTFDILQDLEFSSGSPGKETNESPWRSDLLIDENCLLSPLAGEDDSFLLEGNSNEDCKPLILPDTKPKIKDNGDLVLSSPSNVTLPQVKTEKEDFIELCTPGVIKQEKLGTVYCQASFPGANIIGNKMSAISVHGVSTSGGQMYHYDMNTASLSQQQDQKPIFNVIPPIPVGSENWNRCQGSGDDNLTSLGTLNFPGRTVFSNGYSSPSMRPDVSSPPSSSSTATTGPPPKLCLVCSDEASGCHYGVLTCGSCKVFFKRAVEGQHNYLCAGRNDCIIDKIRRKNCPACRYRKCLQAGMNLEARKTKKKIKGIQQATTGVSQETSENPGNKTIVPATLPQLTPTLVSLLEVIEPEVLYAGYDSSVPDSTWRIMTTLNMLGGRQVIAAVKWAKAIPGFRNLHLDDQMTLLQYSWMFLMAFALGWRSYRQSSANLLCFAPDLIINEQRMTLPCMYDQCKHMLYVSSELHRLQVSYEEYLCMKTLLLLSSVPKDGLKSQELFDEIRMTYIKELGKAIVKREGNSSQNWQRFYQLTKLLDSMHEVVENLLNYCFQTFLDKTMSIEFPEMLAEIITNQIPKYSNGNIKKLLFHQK
Chain of Cytochrome P450 3A4 (Homo sapiens) (P08684 whole entry, looked up): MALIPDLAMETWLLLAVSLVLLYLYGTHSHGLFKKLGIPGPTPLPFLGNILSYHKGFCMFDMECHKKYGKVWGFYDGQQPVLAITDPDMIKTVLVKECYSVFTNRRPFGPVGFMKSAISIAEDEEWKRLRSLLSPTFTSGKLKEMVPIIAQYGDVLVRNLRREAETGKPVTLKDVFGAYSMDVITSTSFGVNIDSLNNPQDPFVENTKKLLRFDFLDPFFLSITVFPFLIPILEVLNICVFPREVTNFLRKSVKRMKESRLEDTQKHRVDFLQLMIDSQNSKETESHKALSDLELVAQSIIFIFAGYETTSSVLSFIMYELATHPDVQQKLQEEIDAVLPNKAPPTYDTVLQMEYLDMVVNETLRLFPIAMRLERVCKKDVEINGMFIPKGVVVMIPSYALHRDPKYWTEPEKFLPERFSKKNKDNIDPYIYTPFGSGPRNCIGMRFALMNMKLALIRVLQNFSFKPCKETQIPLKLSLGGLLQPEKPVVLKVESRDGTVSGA
Chain of Cytochrome P450 1A2 (Homo sapiens) (P05177 whole entry, looked up): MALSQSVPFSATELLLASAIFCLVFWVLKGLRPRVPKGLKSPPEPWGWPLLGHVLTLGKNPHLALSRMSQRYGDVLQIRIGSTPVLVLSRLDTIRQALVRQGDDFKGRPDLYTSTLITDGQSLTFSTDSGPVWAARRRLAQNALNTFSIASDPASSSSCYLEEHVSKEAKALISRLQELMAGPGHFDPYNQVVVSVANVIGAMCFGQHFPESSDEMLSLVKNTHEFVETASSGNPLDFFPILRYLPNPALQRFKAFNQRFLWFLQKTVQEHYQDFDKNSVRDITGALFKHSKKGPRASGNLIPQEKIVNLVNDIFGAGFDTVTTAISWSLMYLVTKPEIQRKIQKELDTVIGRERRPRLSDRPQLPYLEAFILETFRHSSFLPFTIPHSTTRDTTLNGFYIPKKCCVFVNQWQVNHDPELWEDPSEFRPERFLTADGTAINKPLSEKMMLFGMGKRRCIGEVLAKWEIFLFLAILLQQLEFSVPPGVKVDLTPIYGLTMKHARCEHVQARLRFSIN
Chain of Ubiquitin carboxyl-terminal hydrolase 1 (Homo sapiens) (O94782 whole entry, looked up): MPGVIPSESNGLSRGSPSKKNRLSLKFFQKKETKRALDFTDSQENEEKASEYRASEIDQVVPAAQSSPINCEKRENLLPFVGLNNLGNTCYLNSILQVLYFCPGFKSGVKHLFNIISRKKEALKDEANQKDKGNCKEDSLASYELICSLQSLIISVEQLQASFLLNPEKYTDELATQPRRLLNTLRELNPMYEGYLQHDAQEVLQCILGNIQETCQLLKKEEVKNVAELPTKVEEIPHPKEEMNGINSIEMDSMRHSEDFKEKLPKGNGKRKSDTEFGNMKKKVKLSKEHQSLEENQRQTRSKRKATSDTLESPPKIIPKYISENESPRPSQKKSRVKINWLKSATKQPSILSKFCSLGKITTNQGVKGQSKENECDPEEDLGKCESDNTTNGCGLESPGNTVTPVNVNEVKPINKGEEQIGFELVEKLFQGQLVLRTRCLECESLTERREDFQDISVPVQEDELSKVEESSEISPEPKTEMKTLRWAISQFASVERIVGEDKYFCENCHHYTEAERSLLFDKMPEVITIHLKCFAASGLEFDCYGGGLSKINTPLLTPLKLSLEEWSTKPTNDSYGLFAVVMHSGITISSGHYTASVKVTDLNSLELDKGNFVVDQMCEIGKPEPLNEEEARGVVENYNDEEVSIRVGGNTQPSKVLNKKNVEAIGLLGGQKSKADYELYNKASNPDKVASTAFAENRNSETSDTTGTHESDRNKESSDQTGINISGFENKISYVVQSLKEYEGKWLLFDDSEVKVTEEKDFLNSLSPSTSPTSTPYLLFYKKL

With `CN1CCN(c2ncc3ncc(=O)n(C)c3n2)CC1`, the values for the Potency in assay [1] and in assay [3] were > 11.4 µM (inactive) and 12.6 µM (active), respectively. Further, the call in [2], in assay [5], in [6] and in [10] was inactive. The activity change, negative = inhibition was 11.5% (inactive) in assay [4] and 3.09% (inactive) in assay [8]. Besides, the Potency result in assay [7] and in assay [9] was “inactive” in each case. Also, the max response in assay [8] (setting [16]) is -0.0774%; in [8] (setting [17]), 1.21%.

For `CS(=O)(=O)N1CCC2(CC1)CN(Cc1ccncc1)C2`, the Potency in assay [1] is > 11.4 µM (inactive); in [11], > 46 µM (inactive). Moreover, the call in [2], in assay [5], in assay [6] and in [10] was inactive. Further, the Potency result in assay [3], in [7] and in assay [12] was “inactive” in each case. Also, the activity change, negative = inhibition in [4] is 6.37% (inactive); in assay [8], 4.09% (inactive). In addition, the max response in assay [8] (setting [16]) came to 21.7%; in assay [8] (setting [17]), 27.2%.

For `CN1CCCC2(CCN(C(=O)c3ccco3)CC2)C1`, the Potency in assay [13] is > 20 µM (inactive); in [1] it was > 11.4 µM (inactive); in assay [11], > 46 µM (inactive). The compound was classed as inactive in [2], in assay [5], in [6] and in [10]. The Potency entry in assay [7] is “inactive”. Moreover, the activation in assay [14] was -1.89% (inactive). In assay [8], the activity change, negative = inhibition is -2.44% (inactive). Further, the max response is -24.9% in assay [8] (setting [16]) and -25.6% in [8] (setting [17]).

With `CC(C)NC(=O)N1CCCC2(CCN(C(=O)Oc3ccccc3)CC2)C1`, the Potency was > 20 µM (inactive) in [13], > 11.4 µM (inactive) in assay [1], 12.6 µM (active) in [3] and > 46 µM (inactive) in assay [11]. Also, the result in [2], in assay [5] and in assay [10] was inactive. The Potency result in assay [7] and in assay [12] was “inactive” in each case. Moreover, the activity change, negative = inhibition in [8] is 6.21% (inactive). For the same compound, the max response in [8] (setting [16]) worked out at 27.7%; in assay [8] (setting [17]), 29.9%.

In the case of `CC(C)NC(=O)N1CCC2(CC1)CCN(C(=O)Oc1ccccc1)CC2`, the Potency is > 20 µM (inactive) in assay [13], > 11.4 µM (inactive) in [1], > 46 µM (inactive) in assay [11] and 25.1 µM (active) in assay [12]. Also, the outcome in [2], in [5] and in assay [10] was inactive. Further, the Potency entry in [3], in assay [7] and in [15] was “inactive” each time. In addition, the activity change, negative = inhibition in assay [8] was 2.9% (inactive). The max response in assay [8] (setting [16]) is -12.1%; in [8] (setting [17]), -6.43%.

As for `Cc1noc(C)c1C(=O)N1CCC[C@@]2(CCN(CC(C)C)C2)C1`, the Potency in [13] is > 20 µM (inactive); in [1], > 11.4 µM (inactive); in assay [11], > 46 µM (inactive). Further, the result in assay [2] and in assay [10] was inactive. Moreover, the results for the activity change, negative = inhibition in [4] and in assay [8] were 12.5% (inactive) and 5.3% (inactive), respectively. The Potency result in assay [7] is “inactive”. Further, the figures for the max response in assay [8] (setting [16]) and in assay [8] (setting [17]) were 6.03% and 15.4%, respectively.

As for `CN1CC[C@@]2(CCCN(C(=O)c3csnn3)C2)C1`, the Potency in assay [13] is > 20 µM (inactive); in [1] it was > 11.4 µM (inactive); in assay [11], > 46 µM (inactive). For the same compound, the result in assay [2], in assay [5], in assay [6] and in assay [10] was inactive. Besides, the Potency entry in assay [3] and in assay [7] was “inactive” in each case. Further, the activity change, negative = inhibition in assay [4] is -23.3% (inactive); in assay [8], -3.58% (inactive). The figures for the max response in [8] (setting [16]) and in assay [8] (setting [17]) were -13.7% and -16.8%, respectively.
